Assay [1] has as its target Aldehyde dehydrogenase, mitochondrial (Homo sapiens) (UniProt P05091). Nature of the assay: qHTS for Inhibitors of the Aldehyde Dehydrogenase Family (ALDH2) Confirmatory screens (AID 2061303; active = well fitted inhibition curve with a large enough effect; title and protocol of this record describe different tests; note: nearly all actives have a fitted effect of over 45% in size; note: potency is the fitted concentration of half-maximal effect). (In general: qHTS replaces the single test concentration by a dilution series.)
Assay [2] has as its target Retinaldehyde dehydrogenase 3 (Homo sapiens) (UniProt P47895). Description: qHTS for Inhibitors of the Aldehyde Dehydrogenase Family (ALDH1A3) Confirmatory screens (AID 2061311). Note: nearly all actives have a fitted effect of over 60% in size. Note: potency is the fitted concentration of half-maximal effect.
Assay [3] addresses Retinal dehydrogenase 2 (Homo sapiens) (UniProt O94788). Description: qHTS for Inhibitors of the Aldehyde Dehydrogenase Family (ALDH1A2) Confirmation screens (AID 2061314). Note: nearly all actives have a fitted effect of over 65% in size. Note: potency is the fitted concentration of half-maximal effect.
The target in assay [4] is Aldehyde dehydrogenase 1A1 (Homo sapiens) (UniProt P00352). Description: qHTS for Inhibitors of the Aldehyde Dehydrogenase Family (ALDH1A1) Confirmatory screens (AID 2061316). Note: nearly all actives have a fitted effect of over 65% in size. Note: potency is the fitted concentration of half-maximal effect.
Assay [5] has as its target Aldehyde dehydrogenase, mitochondrial (Homo sapiens) (UniProt P05091). Description: qHTS for Inhibitors of the Aldehyde Dehydrogenase Family (ALDH2) Primary screen (AID 2061308). Note: nearly all actives have a fitted effect of over 55% in size.
The target in assay [6] is Retinaldehyde dehydrogenase 3 (Homo sapiens) (UniProt P47895). Description: qHTS for Inhibitors of the Aldehyde Dehydrogenase Family (ALDH1A3) Primary screen (AID 2061315).
Assay [7] has the same target. Nature of the assay: qHTS for Inhibitors of the Aldehyde Dehydrogenase Family (ALDH1A3) Validation screen (AID 2061312). Note: potency is the fitted concentration of half-maximal effect; nearly all actives have a fitted effect of over 45% in size.

Inconclusive results are not listed. The source made the active and inactive calls. Unless noted, calls come from the whole dose curve; as a rule, active = well fitted curve in the direction sought with a large enough effect; inconclusive = small, poorly fitted or top-dose-only effect, or another doubt; inactive = no such curve, though single readings can be large; an effect the other way counts as inactive or inconclusive.

Consider `Cc1ccc(NC(=O)N2CCN(c3ccc(Cl)c(Cl)c3)CC2)cc1`, for which the Potency entry in assay [1], in assay [2], in assay [3] and in assay [4] was “inactive” in each case.

On to `COc1cccc(-c2cccc(C(=O)N3CCN(C(=O)Nc4ccccc4)CC3)c2)c1`, for which the Potency result in assay [1], in assay [2] and in assay [3] was “inactive” each time.

Regarding `Cc1nc(CNc2ncnc3ccc(-c4ccoc4C)cc23)cs1`, the Potency entry in assay [1], in assay [5] and in assay [6] was “inactive” throughout.

As for `CCOc1ccc(NC(=O)N2CCN(c3ccc(Cl)c(Cl)c3)CC2)cc1`, the Potency entry in assay [1], in assay [2], in assay [3] and in assay [4] was “inactive” throughout.

`Cc1ccc(-n2nc(C)c3c(C(=O)Nc4ccc(Br)c(C)c4)cc(C)nc32)cc1`: the Potency entry in assay [1], in assay [2] and in assay [3] was “inactive” throughout.

As to `O=C(Nc1ccc2c(c1)OCO2)Nc1nnc(-c2ccncc2)s1`, the Potency entry in assay [1], in assay [5], in assay [6] and in assay [4] was “inactive” throughout.

For the molecule `Cn1nnnc1Sc1ncnc2scc(-c3ccc([N+](=O)[O-])cc3)c12`, the Potency entry in assay [1], in assay [5] and in assay [6] was “inactive” each time.

As for `Cc1cccc(-c2ccc(C=O)cc2)c1`, the Potency in assay [1] was 12.6 µM (active); in assay [2], 0.047 µM (active); in assay [3], 39.8 µM (active); in assay [4] it was 9.37 µM (active).

On to `Cc1noc2c(NCCc3ccccn3)cc(-c3ccccn3)nc12`, for which the Potency entry in assay [1] was “inactive”. Besides, in assay [2], the Potency is 14.1 µM (active).

Consider `COc1ccccc1Nc1cc2ccccc2c(=O)[nH]1`, for which the Potency result in assay [1] and in assay [3] was “inactive” in each case. Besides, in assay [2], the Potency is 0.318 µM (active).

With `N#Cc1nc(NCC(F)F)nc(Nc2cc(F)cc(F)c2)n1`, the Potency result in assay [1], in assay [5], in assay [6] and in assay [4] was “inactive” in each case.

Regarding `CCn1cc2nc(SCc3ccc(F)cc3)n(CCc3ccccc3)c(=O)c2n1`, the results for the Potency in assay [1], in assay [2] and in assay [3] were 14.1 µM (active), 0.562 µM (active) and 7.94 µM (active), respectively. Besides, the Potency entry in assay [4] is “inactive”.

On to `O=c1[nH]c2ccc(NCc3ccc(-c4ccc(F)cc4)o3)cc2[nH]1`, for which the Potency in assay [1] is 0.914 µM (active). The Potency entry in assay [2] and in assay [3] was “inactive” throughout.

Consider `CCOc1ccc(CCNC(=O)c2ccc(N3N=C(C)CC3=O)cc2)cc1OCC`, for which the Potency in assay [1] is 1.26 µM (active); in assay [2] it was 0.1 µM (active); in assay [3], 0.896 µM (active); in assay [4] it was 0.896 µM (active). Besides, in assay [6], the Potency entry was “inactive”.

Take `Cc1cc(C)nc(NC(=C(C#N)C#N)N2CCN(c3cccc(C(F)(F)F)c3)CC2)c1`: the Potency in assay [1] was 14.2 µM (active). The Potency entry in assay [5] and in assay [6] was “inactive” throughout.

With `COc1ccc(N2CCN(C(=S)Nc3cc(C)ccn3)CC2)cc1`, the Potency was 10.1 µM (active) in assay [1], 22.5 µM (active) in assay [2], 12.7 µM (active) in assay [3] and 3.18 µM (active) in assay [4].

As for `O=C(CN1CCCN(S(=O)(=O)c2ccc(Br)cc2)CC1)Nc1cccc(C(F)(F)F)c1`, the Potency is 1.15 µM (active) in assay [1], 6.47 µM (active) in assay [2], 25.1 µM (active) in assay [3] and 1.45 µM (active) in assay [4].

With `CCN(CC)c1nc2ccccc2nc1C(=O)Nc1ccc(C(C)=O)cc1`, the Potency result in assay [1], in assay [2], in assay [3] and in assay [4] was “inactive” each time.

Consider `Cc1ccc(NC(=O)c2cc(-c3ccc(Br)s3)nc3ccccc23)cc1F`, for which the Potency entry in assay [1], in assay [2], in assay [3] and in assay [4] was “inactive” in each case.

Regarding `COc1ccc(NC(c2nnc(-c3ccccc3)o2)c2ccccc2F)cc1Cl` (stereo not drawn), the Potency result in assay [1], in assay [2], in assay [3] and in assay [4] was “inactive” in each case.

In the case of `O=C(Nc1cccc(-c2nn3c(=O)cc(N4CCNCC4)nc3s2)c1)c1ccncc1`, the Potency in assay [1] was 7.08 µM (active); in assay [2], 28.2 µM (active); in assay [3] it was 14.1 µM (active); in assay [4], 3.18 µM (active). Also, in assay [6], the Potency entry was “inactive”.

Turning to `O=C(Nc1ccc([S+](=O)([O-])Nc2nccs2)cc1)c1ccccn1`, the Potency result in assay [1], in assay [5], in assay [6] and in assay [4] was “inactive” throughout.

For the molecule `COc1ccc(Cn2c(=O)[nH]c3cc(C(=O)N4CCN(c5ccccc5)CC4)ccc3c2=O)cc1`, the Potency entry in assay [1], in assay [2], in assay [3] and in assay [4] was “inactive” each time.

For the molecule `COc1ccc(CNC(=O)c2cc3c(=O)n(Cc4ccc(OC)cc4)ccc3nc2C)cc1`, the Potency entry in assay [1], in assay [2], in assay [3] and in assay [4] was “inactive” each time.

As for `O=C(Nc1cccc(C(F)(F)F)c1)c1cc(-c2ccc(Cl)cc2)on1`, the Potency entry in assay [1], in assay [2] and in assay [3] was “inactive” each time.

Take `CC(=O)Nc1sc2c(c1-c1nc3ccccc3s1)CN(C1COC1)C2`: the Potency is 12.7 µM (active) in assay [1], 8.96 µM (active) in assay [2], 8.96 µM (active) in assay [3] and 2.52 µM (active) in assay [4]. In assay [6], the Potency result was “inactive”.

`COc1ccc(CN(Cc2ccccc2)C(=O)c2ccccc2N)cc1COc1ccc(NC(C)=O)cc1`: the Potency result in assay [1], in assay [5] and in assay [6] was “inactive” throughout.

With `O=S(=O)(Nc1ccc(O)c(NS(=O)(=O)c2ccccc2)c1)c1ccccc1`, the Potency entry in assay [1], in assay [5] and in assay [6] was “inactive” in each case. Moreover, the Potency in assay [4] was 2.83 µM (active).

Consider `CC1(C)CCC(C)(C)c2cc3c(cc21)Sc1ccccc1N=C3c1ccc(C(=O)O)cc1`, for which the Potency entry in assay [1], in assay [2], in assay [3] and in assay [6] was “inactive” each time. Further, the Potency in assay [7] is 6.31 µM (active).

In the case of `O=C(NCc1ccc(F)cc1)c1ccc2nnc(-c3cccc(C(F)(F)F)c3)n2c1`, the Potency result in assay [1], in assay [2], in assay [3] and in assay [4] was “inactive” in each case.

The record behind these values is PubChem BioAssay (NCATS).
